A short description of test [1]: qHTS drug screen for cell cycle checkpoint inhibitors in PARPi-resistant BRCA-mutant ovarian cancer cell lines. (AID 1963452; calls by dose curve). The conditions noted are these: PEO1/OlaR viability, CellTiter-Glo luminescence, 96 h, stronger effect = lower value. In outline: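 PEO1, PEO4 and PEO1/OlaR ovarian cancer cells, 600 per well, exposed 96 h at 37C to a dilution series. Viability read by CellTiter-Glo luminescence, normalized to DMSO and empty wells; activity summarized as Z-AUC.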

Test [2] is described as follows: qHTS profiling for inhibitors of Plasmodium falciparum proliferation (AID 504749). Also: potency is read from the fitted curve at half-maximal effect.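 As to activity, negative = inhibition: 0% = DMSO vehicle and full inhibition = artemisinin control.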 As to all read-outs here: nearly all actives have a fitted effect of over 60% in size. The note with it: P. falciparum in erythrocytes, SYBR Green DNA, 72 h; for activity, negative = inhibition: at 28.7 µM (top of the series). The gist of the method: (§1)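 Infected RBCs, 0.3% parasitemia/2.5% Hct final; cpd 72 h, 37 C, 5% CO2; lysis buffer with saponin/triton/SYBR Green I, o/n RT dark; FI 485/535; norm. to artemisinin (0.29 uM) and DMSO.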
Background: qHTS replaces the single test concentration by a dilution series.

The next test has as its system 3D7. The test is described as above. The conditions noted are these: P. falciparum in erythrocytes, SYBR Green DNA, 72 h; series mostly up to 28.7 µM. The gist of the method:
as §1

A further test deals with 7G8. The test is described as above. The note with it: P. falciparum in erythrocytes, SYBR Green DNA, 72 h; series mostly up to 28.7 µM. The gist of the method:
as §1

The test system of another test is AA1029. Described as above. The conditions noted are these: P. falciparum in erythrocytes, SYBR Green DNA, 72 h; series mostly up to 28.7 µM. The gist of the method:
as §1

The subject of another test is AS120. The description is as above. The conditions noted are these: P. falciparum in erythrocytes, SYBR Green DNA, 72 h; series mostly up to 28.7 µM. In outline: as §1
Another test deals with ATS189. The test is described as above. The conditions noted are these: P. falciparum in erythrocytes, SYBR Green DNA, 72 h; series mostly up to 28.7 µM. In outline: as §1
The next test deals with ATS95. Described as above. The conditions noted are these: P. falciparum in erythrocytes, SYBR Green DNA, 72 h; series mostly up to 28.7 µM. The gist of the method:
as §1

The test system of another test is C2A. The description is as above. The note with it: P. falciparum in erythrocytes, SYBR Green DNA, 72 h; series mostly up to 28.7 µM. In outline:
as §1

A further test concerns CP185. The test is described as above. The conditions noted are these: P. falciparum in erythrocytes, SYBR Green DNA, 72 h; series mostly up to 28.7 µM. In outline:
as §1

For the next test, the system named is CP191. The description is as above. The conditions noted are these: P. falciparum in erythrocytes, SYBR Green DNA, 72 h; series mostly up to 28.7 µM. The gist of the method:
as §1

For another test, the system named is CP192. Described as above. The note with it: P. falciparum in erythrocytes, SYBR Green DNA, 72 h; series mostly up to 28.7 µM. In outline: as §1
A further test concerns CP194. The description is as above. The note with it: P. falciparum in erythrocytes, SYBR Green DNA, 72 h; series mostly up to 28.7 µM. The gist of the method: as §1
A further test concerns CP201. The test is described as above. The note with it: P. falciparum in erythrocytes, SYBR Green DNA, 72 h; series mostly up to 28.7 µM. In outline:
as §1

The nature of test [3]: qHTS for identification of novel therapeutic agents for treatment of microphthalmiaassociated transcription factor (MiT) renal cell carcinoma (RCC) (AID 1963991). The conditions noted are these: CellTiter-Glo, 48 h, stronger effect = lower value. The gist of the method:
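Viability of three TFE3-fusion renal carcinoma lines measured by CellTiter-Glo after 48 h treatment with each of 1912 compounds at 11 concentrations. Responses scaled between DMSO (100%) and empty wells (0%) before curve fitting.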

In a further test the test system is CP203. The test is described as follows: qHTS profiling for inhibitors of Plasmodium falciparum proliferation (AID 504749). Also: nearly all actives have a fitted effect of over 60% in size. Also: potency is read from the fitted curve at half-maximal effect.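 As to activity, negative = inhibition: 0% = DMSO vehicle and full inhibition = artemisinin control.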 The conditions noted are these: P. falciparum in erythrocytes, SYBR Green DNA, 72 h; series mostly up to 28.7 µM. The gist of the method: as §1
[4] abbreviates: measured here: PEO1 parental Z-AUC.
[5] abbreviates: TFE3-RCC UOK109 viability, measured here: UOK109 Z-AUC.
Where [6] appears, read: TFE3-RCC viability, measured here: UOK124 Z-AUC.
Where [7] appears, read: TFE3-RCC viability, measured here: UOK145 Z-AUC.

We go through eleven compounds from PubChem BioAssay (NCATS).

Records with an inconclusive call do not appear. Calls of active or inactive are those of the source. Unless noted, calls follow the shape of the dose curve; as a rule, active = well fitted inhibition curve with a large enough effect; inconclusive = small, poorly fitted or top-dose-only effect; inactive = flat fitted curve, though single readings scatter.

As for `Cc1[nH]c(=O)c(C#N)cc1-c1ccncc1`, the results for the Z-AUC in test [1], in [1] (setting [4]) and in test [1] (measured here: PEO4 Z-AUC) were -0.809 (inactive), -0.611 and -0.635, respectively. In addition, the results for the activity, negative = inhibition in [2] (parasite line A) and in test [2] (parasite line B) were -21.8% (inactive) and -1.27% (inactive), respectively. In addition, the Potency result in the test with 3D7, with 7G8, in the test on AA1029, in the test with AS120, with ATS189 and with ATS95 was “inactive” in each case. In addition, the Potency result with C2A, with CP185, in the test with CP191, in the test on CP192 and in the test with CP194 was “inactive” in each case. For the same compound, the call with CP201 was inactive.
`NCCc1ccc(O)c(O)c1`: the Z-AUC in test [1] was 0.293 (inactive); in [1] (setting [4]), 0.902; in [1] (measured here: PEO4 Z-AUC), 0.891. In addition, the activity, negative = inhibition in test [2] (parasite line A) is -7.96% (inactive); in test [2] (parasite line B) it was 1.48% (inactive). Also, the Potency entry with 3D7, with 7G8, with AA1029, in the test with AS120, in the test on ATS189 and in the test on C2A was “inactive” each time. In addition, the Potency result with CP185, in the test on CP191, in the test with CP192 and with CP194 was “inactive” each time. Further, in the test on CP201, the call was inactive.
As for `CC(C)C[C@H](NC(=O)[C@@H](O)[C@H](N)Cc1ccccc1)C(=O)O`, the figures for the Z-AUC in [1], in test [1] (setting [4]) and in [1] (measured here: PEO4 Z-AUC) were 0.8 (inactive), 0.368 and 0.252, respectively. For the same compound, the Potency in [2] (parasite line A) is 2.51 µM (active); in [2] (parasite line B), 5.62 µM (active); in the test with 3D7, 2.51 µM (active); in the test with 7G8, 4.47 µM (active); in the test with AA1029, 5.62 µM (active); with AS120, 6.31 µM (active). For the same compound, the Potency is 8.91 µM (active) in the test on ATS189; 7.94 µM (active) with ATS95; 3.98 µM (active) in the test on C2A; 11.2 µM (active) in the test on CP185; 5.01 µM (active) with CP191; 6.75 µM (active) in the test with CP194.
With `Cn1cnc([N+](=O)[O-])c1Sc1ncnc2nc[nH]c12`, the Z-AUC in test [1] is -0.621 (inactive); in test [1] (setting [4]), -1.27; in test [1] (measured here: PEO4 Z-AUC), -1.41. Besides, the Potency entry in the test with 3D7, in the test on AA1029, in the test on AS120, in the test on ATS95 and in the test on CP192 was “inactive” throughout. The compound was classed as inactive with CP201.
Turning to `CCOc1ccc(Cc2cc([C@@H]3O[C@H](CO)[C@@H](O)[C@H](O)[C@@H]3O)ccc2Cl)cc1`, the z-score in test [3] (setting [5]) is 0.362; in [3] (setting [6]), 0.747; in test [3] (setting [7]), 0.623.
As for `OC(CN1CCC(Cc2ccc(F)cc2)CC1)c1ccc(Cl)cc1` (configuration not stated), the values for the z-score in test [3] (setting [5]), in [3] (setting [6]) and in test [3] (setting [7]) were 0.0108, 0.291 and 0.245, respectively. In addition, in [2] (parasite line A), the activity, negative = inhibition is -26.6% (inactive). The Potency in test [2] (parasite line B) is 0.891 µM (active); in the test with 3D7, 5.01 µM (active); in the test with 7G8, 0.316 µM (active); with AA1029 it was 1.41 µM (active); in the test with AS120 it was 1.26 µM (active); in the test on ATS189, 1.41 µM (active). In addition, in the test on ATS95, the Potency was 1.58 µM (active). Also, the Potency result with C2A and in the test on CP191 was “inactive” each time. In the test on CP201, the call was inactive.
Consider `Clc1cccc(Cl)c1NC1=NCCN1`, for which the z-score was 0.351 in [3] (setting [5]), 0.654 in test [3] (setting [6]) and -0.377 in test [3] (setting [7]). For the same compound, the activity, negative = inhibition in test [2] (parasite line A) was -1.81% (inactive); in test [2] (parasite line B), 0.0653% (inactive). For the same compound, the Potency result in the test on 3D7, in the test with AA1029, with AS120, in the test on ATS189, in the test with ATS95 and in the test on C2A was “inactive” throughout. Further, the Potency entry in the test with CP185, in the test with CP191, in the test with CP192 and in the test with CP194 was “inactive” throughout. Also, the compound was called inactive in the test on CP201.
Regarding `CN1CCN(CCCN2c3ccccc3Sc3ccc(C(F)(F)F)cc32)CC1`, the results for the Z-AUC in test [1], in [1] (setting [4]) and in test [1] (measured here: PEO4 Z-AUC) were 0.668 (inactive), 0.224 and 0.215, respectively. Besides, the Potency in test [2] (parasite line A) is 2.24 µM (active); in test [2] (parasite line B), 2 µM (active); with 7G8 it was 7.94 µM (active); in the test on AA1029, 3.16 µM (active); with AS120, 3.16 µM (active); in the test on ATS189 it was 3.98 µM (active). Further, the results for the Potency in the test on ATS95, with C2A and in the test on CP191 were 12.6 µM (active), 7.94 µM (active) and 10 µM (active), respectively. The compound was called inactive in the test on CP201.
For the compound `CCCc1nc2c(C)cc(-c3nc4ccccc4n3C)cc2n1Cc1ccc(-c2ccccc2C(=O)O)cc1`, the Z-AUC is 0.748 (inactive) in [1], 1.08 in [1] (setting [4]) and 0.729 in [1] (measured here: PEO4 Z-AUC). Further, the activity, negative = inhibition in test [2] (parasite line A) was -11.3% (inactive). For the same compound, the Potency was 1.78 µM (active) in test [2] (parasite line B); 8.91 µM (active) with 3D7; 0.316 µM (active) in the test with 7G8; 1.41 µM (active) with AS120; 0.794 µM (active) in the test on ATS189; 3.98 µM (active) in the test on ATS95. In addition, in the test on CP185, the Potency entry is “inactive”. In addition, the compound was classed as inactive in the test on CP201.
Take `COc1ccc2nc(S(=O)Cc3ncc(C)c(OC)c3C)[nH]c2c1` (configuration not stated): the results for the Z-AUC in test [1], in [1] (setting [4]) and in test [1] (measured here: PEO4 Z-AUC) were 1.57 (inactive), 0.925 and 1.02, respectively. Moreover, the activity, negative = inhibition in test [2] (parasite line A) is -18.6% (inactive); in [2] (parasite line B) it was -6.81% (inactive). Also, the Potency entry in the test with 3D7, with AA1029, with AS120, in the test on ATS189, in the test with ATS95 and with C2A was “inactive” in each case. Moreover, the Potency result in the test on CP185, with CP192, in the test with CP194 and in the test on CP203 was “inactive” throughout. For the same compound, the Potency in the test with 7G8 is 10 µM (active). Further, the call in the test on CP201 was inactive.
`Cc1cc2c(C(C)C)c(O)c(O)c(C=O)c2c(O)c1-c1c(C)cc2c(C(C)C)c(O)c(O)c(C=O)c2c1O`: the results for the Z-AUC in test [1], in test [1] (setting [4]) and in [1] (measured here: PEO4 Z-AUC) were 1.05 (inactive), 0.604 and 0.413, respectively. The Potency in the test on 7G8 and in the test on AS120 was 8.91 µM (active) in each case.
